Laboratory results: PubChem BioAssay (NCATS)
Results filed as inconclusive are left out. Calls of active or inactive are those of the source. Unless noted, calls follow the shape of the dose curve; as a rule, active = well fitted curve in the direction sought with a large enough effect; inconclusive = small, poorly fitted or top-dose-only effect, or another doubt; inactive = no such curve, though single readings can be large; an effect the other way counts as inactive or inconclusive.

Columns and labels:
[1] = target: Guanine nucleotide-binding protein G(i) subunit alpha-1 (Homo sapiens) (UniProt P63096); assay: qHTS Assay for Inhibitors of RGS12 GoLoco Motif Activity (Green Fluorophore) (AID 879);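 also: negative values mean loss of peptide binding seen as reduced polarization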
In short: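 A drop in FITC polarization marked displacement of the FITC-tagged RGS12 GoLoco peptide (10 nM) from Gαi1 (50 nM). Compounds were incubated 10 min at room temperature in Tris pH 7.5 buffer containing 150 mM NaCl, 0.1 mM GDP and 0.05% NP40; unlabeled peptide titration served as control.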

[2] = qHTS Assay for Identification of Small Molecule Antagonists for NFkB Signaling Pathway (AID 895; active = well fitted inhibition curve with a large enough effect in the signal ratio, with a control signal flat, not every such curve was filed as active; the % refers to the signal ratio)
In short: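 NFkB-bla ME-180 cervical carcinoma cells with beta-lactamase reporter under NFkB response element; compounds added, then TNF alpha at 10 pM final (EC50), 5 h at 37 C. LiveBLAzer substrate 2 h, room temperature; emission 460/530 nm at 405 nm excitation.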

[3] = target: Pyruvate kinase (Leishmania mexicana) (UniProt Q27686); assay: qHTS Validation Assay for Inhibitors of Leishmania Mexicana Pyruvate Kinase (AID 945); also: potency is read from the fitted curve at half-maximal effect
In short: (§1)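 An endpoint luciferase assay: 0.2 nM LmPYK E451W turns over 0.5 mM PEP with 0.1 mM ADP for 1 h at room temperature, pH 7.2, before PKLight addition. Values are normalized to DMSO-only wells.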

[4] = target: Pyruvate kinase PKM (Homo sapiens) (UniProt P14618); assay: qHTS Assay for Activators of Human Muscle Pyruvate Kinase (AID 954; active = well fitted curve in the direction sought with a large enough effect, not every such curve was filed as active)
In short: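 A coupled luminescent readout tracked ATP made from ADP by purified PKM2. Final conditions included 0.1 nM enzyme, PEP and ADP at 0.5 and 0.1 mM, pH 7.2 imidazole buffer with BSA, and a one-hour room-temperature reaction.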

[5] = target: Pyruvate kinase PKM (Homo sapiens) (UniProt P14618); assay: qHTS Assay for Inhibitors of Human Muscle Pyruvate Kinase (AID 958); details: purified human PKM enzyme activity
In short: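 Compound pinned into substrate mix (0.5 mM PEP, 0.1 mM ADP), then 0.1 nM PKM2 added; 1 h, RT. Stop/detection luciferase reagent added, luminescence read. Normalized to no-inhibition and no-enzyme or reference-inhibitor controls.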

[6] = target: Pyruvate kinase (Leishmania mexicana) (UniProt Q27686); assay: qHTS Validation Assay for Activators of Leishmania Mexicana Pyruvate Kinase (AID 959)
In short: as §1

[7] = target: Alpha-galactosidase A (Homo sapiens) (UniProt P06280); assay: Counterscreen for Glucocerebrosidase Inhibitors: qHTS Assay for Human alpha-Galactosidase at pH 4.5 (AID 992)
In short: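 Citrate buffer pH 4.5, Tween-20 0.005%. Enzyme 2 nM, substrate 80 uM, 20 min RT. Stop pH 10. Fluorescence Ex 365/Em 440. AC50 by Hill fit.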

[8] = target: alpha-glucosidase (Oryza sativa, rice) (UniProt Q653V4); assay: Counterscreen for Glucocerebrosidase Inhibitors: qHTS Assay for Rice alpha-Glucosidase at pH 5.0 (AID 997)
In short: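 Endpoint fluorogenic assay at pH 5.0: compounds (0.7 nM to 77 uM) titrated against 4 nM rice enzyme and 400 uM 4-MU-alpha-glucoside for 20 min at room temperature; NaOH/glycine stop, read ex 365/em 440 nm, Hill-fitted AC50.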

[9] = target: DNA dC->dU-editing enzyme APOBEC-3G (Homo sapiens) (UniProt Q9HC16); assay: qHTS for inhibitors of Vif-A3G interactions: Validation (AID 588379)
In short: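 Yellow fluorescence (Ex 488, Em 500-530) of Vif-coexpressing HeLa A3G-eYFP cells, scanned by Acumen cytometer, reports blocked A3G degradation. Cells plated at 700/well overnight at 37 deg C before compound addition, then a further overnight compound incubation at 37 deg C.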

[10] = S16 Schwann cell viability assay (CellTiter-Glo assay) (AID 624031);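 also: native untransfected S16 rat Schwann cells; cellular ATP luminescence as a viability measure; nearly all actives have a fitted effect of over 70% in size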
In short: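 Rat S16 Schwann cells without reporter constructs received compound or DMSO for 24 h at 37 °C under 5% CO2. Cellular ATP was then quantified by CellTiter-Glo luminescence, with vehicle wells defined as 0% activity and cell-free wells as reference.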

[11] = S16 Schwann cell PMP22 intronic element firefly luciferase assay (AID 624032); also: nearly all actives have a fitted effect of over 30% in size
In short: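 Rat S16 Schwann cells stably carrying a PMP22 intronic element-driven Fluc reporter were seeded overnight, then exposed to compounds for 24 h at 37 °C. Luminescence was normalized to PTC124 (positive control) and DMSO (0% activity).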

CP260 = assay: qHTS profiling for inhibitors of Plasmodium falciparum proliferation (AID 504749); also: nearly all actives have a fitted effect of over 60% in size; details: P. falciparum in erythrocytes, SYBR Green DNA, 72 h; series mostly up to 28.7 µM
In short: (§2)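 Fluorescence of SYBR Green-bound parasite DNA, read at 485/535 nm, served as the growth measure. Infected erythrocytes were cultured with compound 72 h; artemisinin (0.29 uM) and DMSO wells defined the normalization range.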

CP297 = assay: as above; details: P. falciparum in erythrocytes, SYBR Green DNA, 72 h; series mostly up to 28.7 µM
In short: as §2

CP315 = assay: as above; details: P. falciparum in erythrocytes, SYBR Green DNA, 72 h; series mostly up to 28.7 µM
In short: as §2

JCK = assay: as above; details: P. falciparum in erythrocytes, SYBR Green DNA, 72 h; series mostly up to 28.7 µM
In short: as §2

TAB165 = assay: as above; details: P. falciparum in erythrocytes, SYBR Green DNA, 72 h; series mostly up to 28.7 µM
In short: as §2

Measured: Potency

Sequence of Pyruvate kinase PKM (Homo sapiens) (P14618 whole entry, looked up): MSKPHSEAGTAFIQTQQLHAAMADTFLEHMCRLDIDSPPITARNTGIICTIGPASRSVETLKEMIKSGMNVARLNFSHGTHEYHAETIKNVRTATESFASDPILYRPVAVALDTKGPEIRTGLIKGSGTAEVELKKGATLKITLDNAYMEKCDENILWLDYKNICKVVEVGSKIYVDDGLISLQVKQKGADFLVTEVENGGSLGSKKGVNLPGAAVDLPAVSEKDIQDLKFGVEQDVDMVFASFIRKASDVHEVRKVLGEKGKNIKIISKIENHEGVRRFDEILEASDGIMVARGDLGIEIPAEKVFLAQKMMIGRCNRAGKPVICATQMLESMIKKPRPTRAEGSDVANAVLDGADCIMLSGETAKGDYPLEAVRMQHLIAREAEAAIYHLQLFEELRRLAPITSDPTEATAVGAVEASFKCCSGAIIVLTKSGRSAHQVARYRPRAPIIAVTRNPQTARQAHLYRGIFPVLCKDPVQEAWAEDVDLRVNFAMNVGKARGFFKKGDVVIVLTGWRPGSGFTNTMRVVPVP
Sequence of Pyruvate kinase (Leishmania mexicana) (Q27686 2-499 E452W): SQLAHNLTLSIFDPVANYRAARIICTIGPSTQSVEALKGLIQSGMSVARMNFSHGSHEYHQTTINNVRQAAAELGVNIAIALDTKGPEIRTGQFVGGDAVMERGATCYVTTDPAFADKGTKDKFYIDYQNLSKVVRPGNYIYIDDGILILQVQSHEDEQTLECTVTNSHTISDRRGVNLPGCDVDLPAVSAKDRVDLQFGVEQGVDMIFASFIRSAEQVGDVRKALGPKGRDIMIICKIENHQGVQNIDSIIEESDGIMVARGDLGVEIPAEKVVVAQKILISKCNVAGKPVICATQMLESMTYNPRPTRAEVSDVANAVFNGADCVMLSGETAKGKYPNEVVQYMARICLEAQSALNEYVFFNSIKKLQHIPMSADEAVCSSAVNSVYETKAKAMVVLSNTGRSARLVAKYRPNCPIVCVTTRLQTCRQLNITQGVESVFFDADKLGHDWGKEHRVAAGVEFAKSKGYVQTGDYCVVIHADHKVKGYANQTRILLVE
Sequence of Alpha-galactosidase A (Homo sapiens) (P06280 whole entry, looked up): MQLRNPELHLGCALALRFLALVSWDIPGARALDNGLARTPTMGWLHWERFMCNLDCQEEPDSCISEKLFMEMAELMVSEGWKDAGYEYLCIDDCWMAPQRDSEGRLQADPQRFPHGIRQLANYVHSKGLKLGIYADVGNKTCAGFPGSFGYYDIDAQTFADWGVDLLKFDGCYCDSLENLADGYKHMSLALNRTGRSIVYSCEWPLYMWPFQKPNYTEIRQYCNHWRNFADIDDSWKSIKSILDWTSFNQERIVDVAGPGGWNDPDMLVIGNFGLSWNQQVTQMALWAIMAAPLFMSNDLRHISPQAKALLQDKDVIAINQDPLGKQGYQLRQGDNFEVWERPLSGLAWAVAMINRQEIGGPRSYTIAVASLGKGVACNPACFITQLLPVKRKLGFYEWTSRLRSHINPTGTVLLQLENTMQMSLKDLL
Sequence of DNA dC->dU-editing enzyme APOBEC-3G (Homo sapiens) (Q9HC16 whole entry, looked up): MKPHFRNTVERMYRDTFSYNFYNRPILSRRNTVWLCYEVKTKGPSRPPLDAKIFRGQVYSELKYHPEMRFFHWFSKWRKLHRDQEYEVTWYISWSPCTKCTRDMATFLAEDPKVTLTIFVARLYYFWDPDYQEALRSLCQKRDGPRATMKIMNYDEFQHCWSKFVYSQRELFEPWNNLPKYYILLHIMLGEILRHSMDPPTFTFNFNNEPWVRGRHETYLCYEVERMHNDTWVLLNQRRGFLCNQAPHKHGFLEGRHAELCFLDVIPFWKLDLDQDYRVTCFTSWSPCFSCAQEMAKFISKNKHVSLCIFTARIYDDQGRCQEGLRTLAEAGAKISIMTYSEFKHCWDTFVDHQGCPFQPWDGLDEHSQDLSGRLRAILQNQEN
Sequence of Guanine nucleotide-binding protein G(i) subunit alpha-1 (Homo sapiens) (P63096 whole entry, looked up): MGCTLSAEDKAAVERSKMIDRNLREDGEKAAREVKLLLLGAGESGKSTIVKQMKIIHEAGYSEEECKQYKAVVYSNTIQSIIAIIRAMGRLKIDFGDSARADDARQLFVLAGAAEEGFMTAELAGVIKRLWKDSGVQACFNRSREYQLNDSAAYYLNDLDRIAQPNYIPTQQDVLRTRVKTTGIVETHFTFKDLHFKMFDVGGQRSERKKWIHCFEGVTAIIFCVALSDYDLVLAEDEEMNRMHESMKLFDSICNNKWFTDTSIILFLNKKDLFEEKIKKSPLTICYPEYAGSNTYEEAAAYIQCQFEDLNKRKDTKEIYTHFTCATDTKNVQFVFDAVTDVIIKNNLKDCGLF

Oc1ccc(/C=C\c2cc(O)cc(O)c2)cc1
active: [3] 2510 nM | [5] 3160 nM
inactive: [1] | [2] | [4] | [6] | [7] | [8] | [9] | [10] | [11] | CP260 | CP297 | CP315 | JCK | TAB165
